Where “and” joins values, the source holds several entries; their conditions need not be identical. Equal entries are not always repeated. About 83,000 compounds went through this panel and 20% of them were active in at least one assay; those are over-represented in the sample as a whole.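 Method: cells in 96-well plates; compound added at one concentration; 48 h incubation; percent growth measured; values under 10 scored active.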 Calls of active or inactive are those of the source.

40 compounds from PubChem BioAssay (NCI) can be followed below.

The experiment concerns HL-60(TB) leukemia. Kind of experiment: NCI-60 one-dose screen, 48 h (100 = growth as untreated, 0 = no growth, -100 = all killed). As to conditions: 10 µM unless noted.
Consider `Cc1cc(N2CCOCC2)nc(N2CCOCC2)n1`, for which the growth was 97.9% (inactive).
In the case of `OB(O)c1ccccc1` it was 98.1% (inactive); in that of `O=C(/C=C/c1ccc(Cl)cc1)c1ccc(O)c(CN2CCN(c3cc4c(cc3F)c(=O)c(C(=O)O)cn4C3CC3)CC2)c1`, 51.5% (inactive); in that of `Nc1c(Br)cc(Br)c2c1[nH]c(=O)c1ccccc12`, 89.8% (inactive).
Turning to `C#CCOc1ccc2ncnc(Nc3cccc(CNC(=O)CCl)c3)c2c1`, the growth was 35.2% [8.25 µM] (inactive).
Turning to `CNC(C)[C@H]1CCC2C3CCC4C[C@@H](N(C)C(=O)c5ccccc5)CC[C@]4(C)C3CC[C@@]21C` (stereo not given in full), the growth was 14.9% (inactive).
Turning to `O=C(O)COCC(=O)O`, the growth was 102% (inactive).
As for `CN(c1ccccc1)c1ccc2c(c1)OCCC21CC1Nc1cnccc1C(=O)O` (stereo not given), the growth was 65.3% (inactive).
Regarding `O=S(=O)(c1ccc(NC(=S)NC23CC4CC(CC(C4)C2)C3)cc1)N1CCCCC1`, the growth was -29.2% (active).
In the case of `C=CCSc1n[nH]c(-c2cccs2)n1` it was 111% (inactive).
In the case of `C=C(C)[C@@H]1CC[C@]2(C)[C@H](CC=C3[C@@H]4[C@H](C)[C@@H](C)CC[C@]4(CO)CC[C@]32C)[C@@]1(C)CCCN`, the growth is -45.2% (active).
Take `CCCCCCC1(C)NCCO1` (stereo not given): the growth is 91.2% (inactive).
In the case of `Cc1ccc(S(N)(=O)=O)cc1Cl`, the growth was 79.8% (inactive).
For `Cc1c(C(=O)NCCN2CCOCC2)cn2ncnc(Oc3ccc(NC(=O)Nc4ccc(Cl)c(C(F)(F)F)c4)cc3)c12`, the growth was -0.946% (active).
Next, `COc1ccc(CCn2cnn3c(=O)c4ccccc4nc3c2=O)cc1OC`: 92.4% (inactive) and 103% (inactive).
As for `CC(C)(C)c1ccc(Cn2cc(CSc3nc4ccccc4s3)nn2)cc1`, the growth is 93.7% (inactive).
`Nc1cccc(-c2nc3sccn3c2-c2ccnc(NCCNS(=O)(=O)c3ccc(C(F)(F)F)cc3)n2)c1`: the growth is 89.1% (inactive).
Regarding `O=C(Nc1ccc(-c2nc3cc4ccccc4cc3[nH]2)cc1)c1cccc(Br)c1`, the growth is 42.3% (inactive).
As to `CCCC(C)OCC(=O)O` (stereo not given), the growth was 88.8% (inactive).
On to `Cc1cccc(CO)c1`, for which the growth was 109% (inactive).
Consider `COc1cccc(-c2cc(-c3cccs3)c(C#N)c(=O)[nH]2)c1`, for which the growth is 102% (inactive).
For the compound `CC(C)(C)NCCC(O)c1cc2c(Cl)cc(Cl)cc2c2cc(C(F)(F)F)ccc12` (stereo not given), the growth is -60.9% (active).
Take `Oc1c(Cl)cc(Cl)c2ccc(Cn3cc(-c4ccc(C(F)(F)F)cc4)nn3)nc12`: the growth was -24.9% (active).
Next, `COc1ccc(-c2csc(NC(=O)CN3CCN(c4cc5c(cc4F)c(=O)c(C(=O)O)cn5C4CC4)CC3)n2)cc1`: -25% (active); `O=c1c2ccccc2nc2n1Cc1nc3ccccc3c(=O)n1C2`: 100% (inactive) and -60.2% (active); `N#Cc1cnn2c(-c3ccc(Cl)cc3)nc(NC3CC3)nc12`: 98.2% (inactive).
As to `CCOc1ccc2[nH]c(=S)sc2c1`, the growth is 78.9% (inactive).
Turning to `Cn1cc(-c2csc(-c3cn(CCCN4CCCCC4)c4ccc(Br)cc34)n2)c2cccnc21`, the growth was 0.828% (active).
As for `COc1cccc(CNc2ccc3ncnc(Nc4ccc(F)c(Cl)c4)c3c2)c1`, the growth was 93.6% (inactive).
For the compound `Cc1ccc(Nc2cc(N)nc(N)n2)cc1Cl`, the growth was 98.7% (inactive).
For `COc1ccc(C2=C(c3cc(OC)c(OC)c(OC)c3)C(=O)CC2)cc1`, the growth is 11.1% (inactive).
As to `CCCCCCCC/C=C\CCCCCCCCOc1ccccc1CCOP(=O)(O)OCC[N+](C)(C)C`, the growth was -23% (active).
Next, `Cc1cc(N2CCCC2)nc(N(CCCNc2ccnc3cc(Cl)ccc23)Cc2ccc3c(c2)OCO3)n1`: -62.9% (active); `O=Cc1ccccc1C(=O)O`: 111% (inactive); `Oc1ccc(N=Nc2ccc(Br)cc2)c(O)c1`: -21.8% (active).
Take `COc1ccc(-c2cc(/C=C3\C(=O)Nc4cc(Cl)ccc43)[nH]n2)cc1OC`: the growth was 53% (inactive).
`O=C(c1ccncc1)c1c(Cc2ccccc2)ccc2ccccc12`: the growth was 88.1% (inactive).
With `CCOc1ccc(/C=N/Nc2cc(C)nc3ccc(Cl)cc23)cc1`, the growth was -51.7% (active).
Next, `Cc1cc(C(c2ccccc2)c2ccccc2)ccc1NS(=O)(=O)c1ccccc1`: 78.5% (inactive).
Next, `O=C1C(Cl)=C(Nc2ccccn2)C(=O)c2ccccc21`: 72.9% (inactive).
